Measured values: PubChem BioAssay AID602364 (National Center for Advancing Translational Sciences (NCATS), 2012)
Records with an inconclusive call do not appear. The source made the active and inactive calls. The call rests on the fitted dose curve; in most records, active means well fitted inhibition curve with a large enough effect; inconclusive means small, poorly fitted or top-dose-only effect; inactive means flat fitted curve, though single readings scatter.

Biological target: Luciferin 4-monooxygenase (Photinus pyralis) (UniProt P08659)
Assay: FLuc inhibitory activity for the follow-up compounds in a biochemical assay with 1mM ATP
Settings: purified P. pyralis luciferase, luminescence; series mostly up to 57.5 µM
Excerpt: NCGC Assay Overview: Firefly (Photinus pyralis) luciferase is one of the most commonly used transcriptional reporters. It is considered one of the more dynamically responsive reporters - that is, responsive to changes in reporter transcription - as it requires no post-translational modifications and is enzymatically active directly after protein synthesis (Wood, 1998). With no endogenous expression in mammalian cells and without the requirement of external excitation, it offers very little background signal, thus generally providing excellent signal to background for most assays. Previous profiling work to determine the prevalence of compounds that affect FLuc enzymatic activity (PubChem AID 411) identified that ~3% of the MLSMR library (then at ~72K) inhibited FLuc. […] Of the compounds identified in this profile that inhibited FLuc, 151 compounds were selected for further analysis, in an effort to better understand their mode of inhibiting FLuc. The assay described here was to determine the activity of the compounds in a FLuc assay that contained a KM concentration of D-luciferin and a high concentration (1mM) of ATP.
NCGC Assay Protocol Summary: Reagents: 50mM Tris acetate, pH 7.5; 10mM Mg acetate; 10uM D-luciferin (Sigma #L9504); 1mM ATP; 0.01% Tween-20; 0.05% BSA; 10nM P. pyralis luciferase (Sigma #L9506) Control compounds used were two known firefly luciferase inhibitors (3-(5-(3-chlorophenyl)-1,2,4-oxadiazol-3-yl)benzoic acid and 5-(2-fluorophenyl)-3-phenyl-1,2,4-oxadiazole), and DMSO. Three microliters containing firefly luciferase substrates in buffer (final concentrations: 50mM Tris acetate, pH 7.5, 10mM Mg acetate, 0.01% Tween-20, 0.05% BSA, 10uM D-luciferin, 1mM ATP) are dispensed into each well of a Greiner white, solid-bottom 1536-well format plate using a flying reagent dispenser (FRD). These assay plates were then treated with 23nL of compound or DMSO using a Kalypsys pin tool, which allows for delivery of a 12-point intraplate titration of each compound to the assay plate (quantitative HTS), with a final compound concentrations ranging from approximately ~60uM to 0.3nM. One microliter of firefly luciferase in […] Tris-acetate buffer was then delivered by FRD to each well for a final enzyme concentration of 10nM. Luciferase activity was then measured using a ViewLux CCD imager (PerkinElmer), with an average exposure time of 2-30 seconds (2X binning, medium/high gain).

Chain of Luciferin 4-monooxygenase (Photinus pyralis) (P08659 whole entry, looked up): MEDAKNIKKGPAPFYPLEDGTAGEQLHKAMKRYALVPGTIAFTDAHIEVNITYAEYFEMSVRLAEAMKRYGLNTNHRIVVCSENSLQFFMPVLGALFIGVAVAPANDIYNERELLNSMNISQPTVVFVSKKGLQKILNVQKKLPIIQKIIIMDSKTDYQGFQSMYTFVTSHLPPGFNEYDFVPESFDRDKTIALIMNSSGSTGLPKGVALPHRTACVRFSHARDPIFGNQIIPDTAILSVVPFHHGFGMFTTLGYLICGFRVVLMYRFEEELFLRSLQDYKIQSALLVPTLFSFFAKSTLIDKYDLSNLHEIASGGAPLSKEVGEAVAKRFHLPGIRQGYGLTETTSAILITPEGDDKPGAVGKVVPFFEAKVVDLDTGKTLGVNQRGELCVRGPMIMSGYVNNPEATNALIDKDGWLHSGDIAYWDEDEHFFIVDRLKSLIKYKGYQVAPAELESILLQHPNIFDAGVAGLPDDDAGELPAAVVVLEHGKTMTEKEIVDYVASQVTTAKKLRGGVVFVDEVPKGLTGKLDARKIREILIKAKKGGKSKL

SMILES | Potency
Oc1ccc(-c2nc3ccccc3s2)c(O)c1 | 2590 nM (active)
COc1ccccc1C(=O)Nc1ccc(C(=O)Nc2ccccc2C(=O)O)cc1 | inactive
CCOc1ccc2nc(NC(=O)c3ccccn3)sc2c1 | 130 nM (active)
Cc1c(NC(=O)C(C)(C)C)cccc1-c1nc2ccccc2s1 | 25900 nM (active)
COc1ccc(Br)cc1C(=O)Nc1ccc(C(=O)O)cc1 | inactive
O=C(Nc1ccccc1C(=O)O)c1cc(S(=O)(=O)Nc2ccccc2)ccc1Cl | inactive
Cc1ccc(C(=O)Nc2cccc(C(=O)O)c2)cc1S(=O)(=O)N1CCCC1 | 461 nM (active)
O=C(Nc1cccc(-c2nc3ccccc3s2)c1)c1cc(-n2cnnc2)ccc1Cl | 9190 nM (active)
O=C(COC(=O)c1ccccc1[N+](=O)[O-])c1ccc2c(c1)OCO2 | 4.6 nM (active)
O=S(=O)(c1ccc(-c2nc3ccccc3s2)cc1)N1CCCC1 | 919 nM (active)
O=C(Nc1ccc(-c2nc3ccccc3s2)cc1)C1=COCCO1 | 18.3 nM (active)
Nc1ccccc1-c1nc2ccccc2s1 | 2910 nM (active)
Cc1c(NS(C)(=O)=O)cccc1-c1nc2ccccc2s1 | 10300 nM (active)
CC(C)c1ccc(C(=O)Nc2ccc(-c3nc4ccccc4s3)c(Cl)c2)cc1 | inactive
COc1ccc2nc(NC(=O)c3cccs3)sc2c1 | 7300 nM (active)
COc1ccc2nc(NC(=O)c3cnccn3)sc2c1 | 517 nM (active)
COc1cccc(-c2nc3ccccc3s2)c1 | 326 nM (active)
COc1cc(OC)cc(-c2nc3ccccc3s2)c1 | 4110 nM (active)
O=C(Nc1ccccc1C(=O)O)c1ccc(NC(=O)C2CCCO2)cc1 (stereo not given) | 20600 nM (active)
O=C(O)c1cccc(NC(=O)c2ccc(COc3ccc(Cl)cc3)cc2)c1 | 3660 nM (active)

SMILES | Potency
CCOc1ccc2nc(NC(=O)c3ccccc3)sc2c1 | 91.9 nM (active)
COc1ccc2nc(NC(=O)c3ccc4ncsc4c3)sc2c1 | 1460 nM (active)
O=C(Nc1ccccc1-c1nc2ccccc2s1)c1cccnc1 | 36600 nM (active)
O=C(Cc1ccccc1)Nc1ccccc1C(=O)Nc1ccc(C(=O)O)cc1 | inactive
Cc1ccc(C(=O)O/N=C(\N)c2ccccn2)cc1 | 7.3 nM (active)
CN(C)c1cccc(C(=O)Nc2ccc(-c3nc4ccccc4s3)cc2)c1 | 819 nM (active)
Cc1ccc(C(=O)Nc2ccccc2C(=O)O)cc1S(=O)(=O)N1CCCCCC1 | 1830 nM (active)
COc1ccc(C(=O)Nc2ccccc2C(=O)Nc2ccccc2C(=O)O)cc1 | 4610 nM (active)
COc1ccc(C(=O)Nc2cccc(C(=O)O)c2)cc1S(=O)(=O)N1CCCC1 | 14600 nM (active)
O=C(O)c1cccc(NC(=O)c2cccc(NC(=O)C3CCCO3)c2)c1 (stereo not given) | 4110 nM (active)
O=C(Nc1c(Cl)cc(Cl)cc1-c1nc2ccccc2s1)c1ccc(Br)o1 | inactive
CN(C)S(=O)(=O)c1ccc(C(=O)Nc2ccccc2C(=O)O)cc1 | 32600 nM (active)
COc1ccc2nc(NC(=O)c3ccc(S(=O)(=O)N4CCCC(C)C4)cc3)sc2c1 (stereo not given) | inactive
CCCOc1cccc(C(=O)Nc2ccc(-c3nc4ccccc4s3)c(Cl)c2)c1 | inactive
O=C(Nc1ccccc1C(=O)O)c1cccc(S(=O)(=O)N2CCCC2)c1 | 16300 nM (active)
CC(C)(C)NC(=O)c1ccccc1-c1nc2ccccc2s1 | inactive
O=C(Nc1ccccc1C(=O)O)c1ccc(Cl)c(S(=O)(=O)N2CCOCC2)c1 | 10300 nM (active)
O=C(Nc1ccccc1C(=O)O)c1cccc(S(=O)(=O)Nc2ccc(Br)cc2)c1 | inactive
CCOc1ccc2nc(NC(=O)c3ccoc3C)sc2c1 | 130 nM (active)
COc1ccc(NS(=O)(=O)c2cccc(C(=O)Nc3ccccc3C(=O)O)c2)cc1 | inactive
